Values joined by “and” are separate entries in the source; they are usually repeats but may differ in a detail not shown here. Equal values may be shown once. Read-outs that look alike come from different tables or passages of the source.
Legend:
TNIK = details: concentration: 1 μM, replicates: in singlicate; n = 1
TNK1 = details: concentration: 1 μM, replicates: in singlicate; n = 1
TNK2 = details: n = 1
TNNI3K = details: n = 1
TRKA = system: T1, TRKA; details: concentration: 1 μM, replicates: in singlicate; n = 1
T1 construct: gene NTRK1

TRKB = details: n = 1
TRKC = system: T2, TRKC; details: n = 1
T2 construct: gene NTRK3

TRPM6 = details: n = 1
TSSK1B = details: n = 1
TSSK3 = details: n = 1
[1] = concentration: 1 μM, replicates: in singlicate
[2] = concentration: 1 μM,replicates: in singlicate, 1 µM
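Also: KINOMEscan kinase panel screen.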

SMILES: Cl.O=C(Nc1cccc(-c2nn3ncccc3c2-c2ccnc(Nc3cccnc3)n2)c1)c1c(F)cccc1F [GSK312879]
- %Inh (TNIK): 1%
- %Inh (TNK1): 49%
- %Inh (TNK2; [1]): 13%
- %Inh (TNNI3K; [1]): 0%
- %Inh (TRKA): 0%
- %Inh (TRKB; [1]): 30%
- %Inh (TRKC; [1]): 7%
- %Inh (TRPM6; [1]): 28%
- %Inh (TSSK1B; [1]): 27%
- %Inh (TSSK3; [1]): 9%

SMILES: CC(C)(C)c1ccc(C(=O)Nc2cn3cc(Cl)ccc3n2)cc1
- %Inh (TNIK): 4%
- %Inh (TNK1): 30%
- %Inh (TNK2; [1]): 2%
- %Inh (TNNI3K; [1]): 0%
- %Inh (TRKA): 0%
- %Inh (TRKB; [1]): 0%
- %Inh (TRKC; [1]): 0%
- %Inh (TRPM6; [1]): 0%
- %Inh (TSSK1B; [1]): 0%
- %Inh (TSSK3; [1]): 0%

SMILES: Cc1c(Cn2ccn3c(=O)cc(N4CCOCC4)nc23)cccc1C(F)(F)F [GSK2289044]
- %Inh (TNIK): 3%
- %Inh (TNK1): 0%
- %Inh (TNK2; [1]): 6%
- %Inh (TNNI3K; [1]): 2%
- %Inh (TRKA): 1%
- %Inh (TRKB; [1]): 0%
- %Inh (TRKC; [1]): 0%
- %Inh (TRPM6; [1]): 12%
- %Inh (TSSK1B; [1]): 12%
- %Inh (TSSK3; [1]): 6%

SMILES: CS(=O)(=O)c1ccc(-c2nc3n(c2-c2ccncc2)CCC3)cc1 [SKF-105942]
- %Inh (TNIK): 0%
- %Inh (TNK1): 0%
- %Inh (TNK2; [1]): 42%
- %Inh (TNNI3K; [1]): 19%
- %Inh (TRKA): 0%
- %Inh (TRKB; [1]): 0%
- %Inh (TRKC; [1]): 0%
- %Inh (TRPM6; [1]): 0%
- %Inh (TSSK1B; [1]): 100%
- %Inh (TSSK3; [1]): 6%

SMILES: COc1cc2ncn(-c3cc(OCC4CCCO4)c(C(N)=O)s3)c2cc1OC (stereo not shown) [GSK204607]
- %Inh (TNIK): 27%
- %Inh (TNK1): 0%
- %Inh (TNK2; [1]): 17%
- %Inh (TNNI3K; [1]): 0%
- %Inh (TRKA): 15%
- %Inh (TRKB; [1]): 0%
- %Inh (TRKC; [1]): 0%
- %Inh (TRPM6; [1]): 0%
- %Inh (TSSK1B; [1]): 0%
- %Inh (TSSK3; [1]): 10%

SMILES: O=C(Nc1ccccc1)Nc1cccc(Oc2ccc3nccn3n2)c1
- %Inh (TNIK): 7%
- %Inh (TNK1): 23%
- %Inh (TNK2; [1]): 0%
- %Inh (TNNI3K; [1]): 0%
- %Inh (TRKA): 0%
- %Inh (TRKB; [1]): 0%
- %Inh (TRKC; [1]): 27%
- %Inh (TRPM6; [1]): 0%
- %Inh (TSSK1B; [1]): 0%
- %Inh (TSSK3; [1]): 0%

SMILES: Cc1ccc(C(=O)Nc2ccc(Nc3ccnc4cc(-c5ccccn5)ccc34)cc2O)cc1.Cl [GW440146]
- %Inh (TNIK): 0%
- %Inh (TNK1): 45%
- %Inh (TNK2; [1]): 95.3%
- %Inh (TNNI3K; [1]): 0%
- %Inh (TRKA): 7%
- %Inh (TRKB; [1]): 0%
- %Inh (TRKC; [1]): 34%
- %Inh (TRPM6; [1]): 57%
- %Inh (TSSK1B; [1]): 34%
- %Inh (TSSK3; [1]): 13%

SMILES: Fc1cc(Cl)ccc1Nc1ccnc2cc(-c3ccc(CN4CCCCC4)o3)ccc12 [GW560116]
- %Inh (TNIK): 10%
- %Inh (TNK1): 0%
- %Inh (TNK2; [1]): 2%
- %Inh (TNNI3K; [1]): 0%
- %Inh (TRKA): 4%
- %Inh (TRKB; [1]): 19%
- %Inh (TRKC; [1]): 12%
- %Inh (TRPM6; [1]): 0%
- %Inh (TSSK1B; [1]): 0%
- %Inh (TSSK3; [1]): 8%

SMILES: O=c1cc(N2CCOCC2)nc2n(Cc3cccc(Cl)c3Cl)ccn12 [GSK2286295]
- %Inh (TNIK): 0%
- %Inh (TNK1): 8%
- %Inh (TNK2; [1]): 12%
- %Inh (TNNI3K; [1]): 13%
- %Inh (TRKA): 0%
- %Inh (TRKB; [1]): 0%
- %Inh (TRKC; [1]): 0%
- %Inh (TRPM6; [1]): 25%
- %Inh (TSSK1B; [1]): 0%
- %Inh (TSSK3; [1]): 47%

SMILES: Clc1cc(Cl)cc(Nc2ccnc(Nc3cc(Cl)cc(Cl)c3)n2)c1 [GSK175726]
- %Inh (TNIK): 0%
- %Inh (TNK1): 0%
- %Inh (TNK2; [1]): 12%
- %Inh (TNNI3K; [1]): 6%
- %Inh (TRKA): 19%
- %Inh (TRKB; [1]): 0%
- %Inh (TRKC; [1]): 0%
- %Inh (TRPM6; [1]): 0%
- %Inh (TSSK1B; [1]): 0%
- %Inh (TSSK3; [1]): 10%

SMILES: Cc1cc(NCC(c2ccccc2)c2ccccc2)nc(NCc2ccc(C(F)(F)F)cc2)n1 [GW497681]
- %Inh (TNIK): 0%
- %Inh (TNK1): 0%
- %Inh (TNK2; [1]): 0%
- %Inh (TNNI3K; [1]): 0%
- %Inh (TRKA): 0%
- %Inh (TRKB; [1]): 14%
- %Inh (TRKC; [1]): 7%
- %Inh (TRPM6; [1]): 0%
- %Inh (TSSK1B; [1]): 0%
- %Inh (TSSK3; [1]): 4%

SMILES: COc1ccc(C2=C(Nc3cccc(C(=O)O)c3)C(=O)NC2=O)cc1 [SB-390765]
- %Inh (TNIK): 0%
- %Inh (TNK1): 5%
- %Inh (TNK2; [1]): 6%
- %Inh (TNNI3K; [1]): 0%
- %Inh (TRKA): 47%
- %Inh (TRKB; [1]): 0%
- %Inh (TRKC; [1]): 22%
- %Inh (TRPM6; [1]): 0%
- %Inh (TSSK1B; [1]): 8%
- %Inh (TSSK3; [1]): 0%

SMILES: COc1ccccc1-c1ccc2c(NC(=O)C3CC3)n[nH]c2n1 [SB-711239]
- %Inh (TNIK): 0%
- %Inh (TNK1): 4%
- %Inh (TNK2; [1]): 8%
- %Inh (TNNI3K; [1]): 14%
- %Inh (TRKA): 24%
- %Inh (TRKB; [1]): 0%
- %Inh (TRKC; [1]): 20%
- %Inh (TRPM6; [1]): 0%
- %Inh (TSSK1B; [1]): 0%
- %Inh (TSSK3; [1]): 21%

SMILES: Nc1ncnc2[nH]c(-c3ccccc3)nc12 [AH5015]
- %Inh (TNIK): 1%
- %Inh (TNK1): 0%
- %Inh (TNK2; [1]): 24%
- %Inh (TNNI3K; [1]): 11%
- %Inh (TRKA): 0%
- %Inh (TRKB; [1]): 45%
- %Inh (TRKC; [1]): 26%
- %Inh (TRPM6; [1]): 4%
- %Inh (TSSK1B; [1]): 9%
- %Inh (TSSK3; [1]): 7%

SMILES: CSc1nn2c(=O)cc(N3CCOCC3)nc2n1Cc1cccc(C(F)(F)F)c1C [GSK2363608]
- %Inh (TNIK): 0%
- %Inh (TNK1): 0%
- %Inh (TNK2; [2]): 17% and 30%
- %Inh (TNNI3K; [2]): 1% and 10%
- %Inh (TRKA): 0%
- %Inh (TRKB; [2]): 0% and 3%
- %Inh (TRKC; [2]): 0% and 11%
- %Inh (TRPM6; [2]): 22% and 0%
- %Inh (TSSK1B; [2]): 18% and 77%
- %Inh (TSSK3; [2]): 18% and 6%

SMILES: Cn1ccc2ncnc(Oc3cccc(C(=O)Nc4ccccc4)c3)c21
- %Inh (TNIK): 16%
- %Inh (TNK1): 3%
- %Inh (TNK2; [1]): 9%
- %Inh (TNNI3K; [1]): 1%
- %Inh (TRKA): 21%
- %Inh (TRKB; [1]): 0%
- %Inh (TRKC; [1]): 0%
- %Inh (TRPM6; [1]): 0%
- %Inh (TSSK1B; [1]): 9%
- %Inh (TSSK3; [1]): 0%

Reference: PMC5540273 (PLoS ONE, 2017)
